Source: PubChem
The list is not random: actives were taken first. Their share in the collection is about 12%.
BAZ2B inh – inhibitors of human BAZ2B bromodomain; AlphaScreen BAZ2B-H3K14Ac peptide displacement; hit rate 4.4% among 360,000; Potency, µM (doses to about 114 µM), for the others: top-dose activity change, negative = inhibition, actives largely listed as inhibitors; AID 504333; also: % is scaled to controls: 0 for no effect and ±100 for the full control effect; nearly all actives have a fitted effect of over 60% in size
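Multi-concentration screen (max 110 uM) measuring displacement of acetylated histone H3 peptide from BAZ2B by AlphaScreen, using 50 nM protein, 50 nM peptide and 10 ug/mL streptavidin donor plus Ni-chelate acceptor beads.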
Sfp PPTase inh – blocks B. subtilis Sfp PPTase activity; Potency, µM, for inactives: largest response in the series, negative = inhibition, most hits filed as inhibitors; Biochemical Sfp PPTase activity, qHTS; Q9F4F7; hit rate 3.5% among 310,000; AID 1490;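 also: the enzyme is Sfp with the accession as filed and its product quenches rhodamine fluorescence; 0% = enzyme reaction without inhibitor and -100% = no enzyme wells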
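With Hepes-Na pH 7.6 buffer containing 10 mM MgCl2, Sfp (15 nM) modified BHQ-2-YbbR (12.5 uM) using rhodamine-CoA (5 uM). Two reads 30 minutes apart at 525/598 nm yielded each well's rate.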
L3MBTL1 inh – inhibitors of human L3MBTL1. Potency, µM (top dose mostly 57.1 µM), for inactives: at the highest dose activity, negative = inhibition, actives largely listed as inhibitors. hit rate 0.66% among 230,000. Q9Y468. AlphaScreen L3MBTL1–H3K9me1 peptide binding; also: % is scaled to controls: 0 for no effect and ±100 for the full control effect; nearly all actives have a fitted effect of over 60% in size
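Read-out is AlphaScreen signal from streptavidin donor and nickel chelate acceptor beads (10 ug/mL final each) bridging L3MBTL1 (50 nM) and biotinylated K9-monomethylated H3(1-15) peptide (75 nM), after 30 min compound exposure at room temperature.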
JMJD2A Tudor inh – blocks the human JMJD2A Tudor domain; AlphaScreen JMJD2A-Tudor / H3K4me3 peptide binding; Potency, µM (highest dose often 114 µM), inactives show top-dose activity change, negative = inhibition, hits mostly inhibitors; O75164; hit rate 4.4% among 390,000; AID 504339; also: % is scaled to controls: 0 for no effect and ±100 for the full control effect; nearly all actives have a fitted effect of over 50% in size
HP1b binding inh – inhibitors of HP1-beta chromodomain binding to methylated histone tails | P83916 | AlphaScreen HP1-beta / biotin-H3K9me3 peptide binding | Potency, µM (titrated, usually from 114 µM), for inactives: top-dose activity change, negative = inhibition, hits mostly inhibitors | hit rate 0.56% among 390,000 | AID 540317; also: nearly all actives have a fitted effect of over 70% in size
Target sequence (P83916 whole entry, looked up): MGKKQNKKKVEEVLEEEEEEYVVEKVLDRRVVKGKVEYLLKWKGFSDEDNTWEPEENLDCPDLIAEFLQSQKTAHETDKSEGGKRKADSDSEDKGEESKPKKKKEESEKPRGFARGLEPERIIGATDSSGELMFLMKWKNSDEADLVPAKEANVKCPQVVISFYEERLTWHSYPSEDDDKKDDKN
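HP1-beta protein (50 nM final) preincubated 30 min at room temperature with biotinylated H3(1-18)K9me3 peptide (50 nM) in PBS pH 7.4, 0.01% Tween-20, then compound added for 30 min. AlphaScreen streptavidin donor/nickel chelate acceptor beads (10 ug/mL final), 30 min dark, luminescence read.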
G9a block – inhibitors of human histone lysine methyltransferase G9a. hit rate 8.8% among 350,000. G9a H3K9 monomethylation, AlphaScreen, 2 h. AID 504332. Potency, µM (doses to about 102 µM), without a hit: at the top dose activity, negative = inhibition, hits mostly inhibitors. Q96KQ7; also: % is scaled to controls: 0 for no effect and ±100 for the full control effect; nearly all actives have a fitted effect of over 75% in size
Target sequence (Q96KQ7 913-1193 limits assumed): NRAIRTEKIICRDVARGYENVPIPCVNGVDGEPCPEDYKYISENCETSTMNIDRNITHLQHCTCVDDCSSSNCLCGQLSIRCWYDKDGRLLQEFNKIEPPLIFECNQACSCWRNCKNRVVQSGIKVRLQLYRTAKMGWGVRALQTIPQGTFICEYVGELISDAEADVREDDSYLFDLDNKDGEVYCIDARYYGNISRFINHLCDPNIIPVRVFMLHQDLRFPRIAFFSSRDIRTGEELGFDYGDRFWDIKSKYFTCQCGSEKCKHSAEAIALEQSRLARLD
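G9a (20 nM) was preincubated 15 min with compound, then reacted 2 h at room temperature with 500 nM biotin-H3K9 peptide and 20 µM SAM. Monomethyl-H3K9 detected by AlphaScreen using anti-H3K9me1 antibody.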
* = called active by the depositor; ? = inconclusive; · = no result given; [ ] = dose if it differs, or a comment. Calls follow the shape of the dose curve; as a rule, active = well fitted curve in the direction sought with a large enough effect; inconclusive = small, poorly fitted or top-dose-only effect, or another doubt; inactive = no such curve, though single readings can be large; an effect the other way counts as inactive or inconclusive. Potency is read from the fitted curve at half-maximal effect.

SMILES	BAZ2B inh	Sfp PPTase inh	L3MBTL1 inh	JMJD2A Tudor inh	HP1b binding inh	G9a block
COc1ccc(Nc2nc(N3CCOCC3)nc(N3CCOCC3)n2)c(OC)c1	-31%	19%	-3%[2.29 µM]	-35%	17%	8%[0.501 µM]
COCCn1c(=O)c(-c2ccc(Cl)cc2)nc2cnc(OCc3ccccc3)nc21	·	17%	·	·	·	-4%[0.501 µM]
COc1ccc(CNC(=O)/C=C/c2ccco2)cc1OC	-12%	45µM*	·	-5%	30%	45µM*
O=C(COc1ccc(Cl)cc1Cl)Nc1ccc(C(=O)Nc2ccccc2C(=O)O)cc1	50µM*	2%	·	50µM*	?	·
COC(=O)C1CCC(=S)N1C(=O)c1ccccc1 (stereo not given)	-30%	?	3%	-1%	42%	45µM*
CCCCNC(=S)N1CCn2cccc2C1c1ccccc1 (stereo not given)	·	7%	·	-24%	7%	56µM*
CC(=C/C(=O)O)/C=C/c1ccco1	-9%	?	?	-18%	20%	40µM*
COc1ccc2c(c1)-c1nc(NC(=O)c3ccco3)sc1CC2	-28%	-11%	5%	-34%	-26%	25µM*
COc1ccc(CCNC(=O)c2cc(C3CC3)nc3c2cnn3C(C)C)cc1	49%	·	43%	10%	54%	24%[12.7 µM]
Cc1cc(=O)[nH]c(NN=Cc2cc(Br)ccc2O)n1	·	·	·	79µM*	17%	·
CC(=O)c1cccc(S(=O)(=O)N2CCN(CCOc3ccccc3)CC2)c1	2%	·	-1%	?	40%	-51%[2.33 µM]
CC1(C)Cc2c(c(N3CCOCC3)nc3snc(Br)c23)CO1	-6%	45µM*	10%	?	37%	?
O=[N+]([O-])c1ccc2c(c1Nc1ccccc1Cl)=NC1(CCCCC1)N=2	-33%	-6%	?	?	10%	-26%[59 µM]
CC(C)c1ccc(OC(=O)c2cc(-c3ccccc3)on2)cc1	34%	·	·	9%	166%	35%[59 µM]
CC1=C(C(=O)OCc2ccccc2)C(c2ccccc2OS(=O)(=O)c2ccc(C)cc2)NC(=O)N1CCCC(=O)O (stereo not given)	·	·	·	-15%	22%	·
CCOC(=O)c1ccc(N2C(=O)CC(Sc3nc(C)cc(C)n3)C2=O)cc1 (stereo not given)	-8%	14%	2%	12%	56%	-11%[59 µM]
CC1(C)CC(=O)C(=CN2CCOCC2)C(=O)C1	-34%	-30%	?	1%	48%	35µM*
CC(=O)Nc1ccc(NC2=C/C(=N/S(=O)(=O)c3cccs3)c3ccccc3C2=O)cc1	3.5µM*	-7%	?	50µM*	50µM*	45µM*
COc1cccc(/C=C/C(=O)c2cccc([N+](=O)[O-])c2)c1	?	?	-7%	?	2%	·
COc1cccc(NC(=O)C(=O)N/N=C(\C)CC(=O)Nc2ccc(NC(C)=O)cc2)c1	-16%	10%	·	-6%	38%	71µM*
O=c1ccc(NS(=O)(=O)c2ccccc2Cl)cn1Cc1ccc(Cl)c(Cl)c1	56µM*	15%	-8%	-25%	17%	28µM*
C#CCOCCOCCOCCNc1nc(N2CCN(C(=O)CCCCCCCCCCNC(=O)[C@H](CO)n3cc(CCCSC)nn3)CC2)nc(N2CCN(C(=O)CCCCCCCCCCNC(=O)[C@H](CCCCN)n3cc(CCO)nn3)CC2)n1	·	·	1%	56µM*	?	·
Cc1cccc(-n2c(SCC(=O)NCC3CCCO3)nc3ccccc3c2=O)c1C (stereo not given)	6%	·	2%	8%	26%	14%[12.7 µM]
CC(C)C(=O)NC(c1ccco1)c1c(O)ccc2ccccc12 (stereo not given)	-34%	-2%	-1%	?	-5%	32µM*
O=C(CSc1nnc(-c2ccncc2)n1-c1ccccc1)N1CCN(c2ccc(Cl)cc2)CC1	3%	18%	·	-8%	-3%	28µM*
SMILES	BAZ2B inh	Sfp PPTase inh	L3MBTL1 inh	JMJD2A Tudor inh	HP1b binding inh	G9a block
Cc1ccc(OCCSc2nc3ccccc3n2CC(=O)N2CCCCC2)c(C)c1	-25%	·	·	-30%	3%	14µM*
Cc1nc(-c2ccccc2)sc1-c1ccn[nH]1	-5%	10%	6%	-12%	33%	-7%
CCn1cc(/C=C(\NC(=O)c2ccc(OC)cc2)C(=O)NCCCn2ccnc2)c2ccccc21	?	·	·	?	-10%	-4%[59 µM]
CCOc1ccc(NC(=O)C2CC(=O)NC(=Nc3ccc(Cl)c(Cl)c3)S2)cc1 (stereo not given)	-3%	·	·	-22%	3%	?
COc1ccc(-n2c(CCC(=O)O)ccc2-c2ccc(F)cc2)c(OC)c1	-27%	-4%	·	?	5%	40µM*
Cc1ccccc1-n1c(SCC(=O)NC2CCS(=O)(=O)C2)nc2ccccc2c1=O (stereo not given)	7%	·	3%	-8%	20%	50µM*
CC1=NN(c2ccccc2)C(=O)/C1=C/C=C/C=C/N(C)C	13µM*	?	·	?	?	18µM*
COc1ccc(CCNc2ncnc3c2cnn3-c2cc(Cl)ccc2C)cc1	1%	·	·	-1%	58%	0%[59 µM]
c1cnc(N2CCN(Cc3c[nH]c4ccccc34)CC2)nc1	-8%	9%	-7%	-22%	6%	?
Cc1ccc(C(=O)C[n+]2cc(Br)cc(Br)c2)cc1[N+](=O)[O-]	?	-4%	-11%	?	3%	50µM*
O=C(CNC(=O)[C@@H]1Cc2ccccc2CN1)Nc1ccc2c(c1)OCCO2	?	-1%	·	-15%	14%	40µM*
COc1ccccc1CNC(=O)c1cccn1-c1nnc(N2CCCCC2)s1	?	·	·	-8%	-4%	-26%[59 µM]
CCOC(=O)C1=NS(=O)(=O)NC(C)=C1	·	·	5%	56µM*	13%	·
O=C(CCC(=O)c1cccs1)OCC(=O)c1ccc(F)cc1	·	·	3%	8%	46%	·
CC1CCN(C(=S)NC(=O)c2cccc([N+](=O)[O-])c2)CC1	-25%	11%	·	-28%	24%	71µM*
CCOC(=O)c1c(CN(C)C)n(-c2ccc(C)cc2)c2cc(Br)c(O)cc12	-37%	-6%	-4%	?	-34%	14%[59 µM]
CCc1ccc2[nH]c(=O)c(C(c3nnnn3CCOC)N3CCN(c4ccccc4)CC3)cc2c1 (stereo not given)	-39%	32µM*	-13%	?	-3%	28µM*
Cc1cc(C(=O)Nc2sc(C)c(C)c2C#N)no1	1%	-5%	15%	-12%	11%	?
